Values joined by “and” are separate entries in the source; they are usually repeats but may differ in a detail not shown here. Equal values may be shown once. The whole screen tested about 5,500 compounds, of which about 2,000 (36%) were called active. Inconclusive results (about 18%) are left out. Cut-off read from the data, not from the text of the source: active = normalized growth mostly below about 0.91 (no sharp cut-off); inconclusive = no clear call, values can overlap the other calls; inactive = mostly above about 0.92. Some of the results follow.
Assay: chemical genetic growth profiling, strain panel (AID 1159580);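 note: tested at 20 µM; growth read once vehicle control cultures reached saturation at 30 °C; 1 = growth at the plate median or of vehicle wells; lower values mean less growth of the strain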
Details: S. cerevisiae deletion strains, growth OD

Measured: normalized growth

CC(=O)NS(=O)(=O)c1ccc(N)cc1
inactive: locus YAL021C, strain ccr4, active compounds read low 1 | locus YAL026C, strain drs2, active compounds read low 1.01 | locus YAL030W, strain snc1, active compounds read low 1.01 | locus YBL061C, strain skt5, active compounds read low 0.999 | locus YBR009C, strain hhf1, active compounds read low 1.01 | locus YBR021W, strain FUR4, active compounds read low 0.987 | locus YBR023C, strain chs3, active compounds read low 1.01 | locus YBR171W, strain sec66, active compounds read low 1.02 | locus YBR229C, strain ROT2, active compounds read low 0.986 | locus YBR231C, strain swc5, active compounds read low 1.03 | locus YBR279W, strain paf1, active compounds read low 1.01 | locus YCL011C, strain gbp2, active compounds read low 1.02 | locus YCL016C, strain dcc1, active compounds read low 1.01 | locus YCL029C, strain bik1, active compounds read low 0.973 | locus YCL061C, strain MRC1, active compounds read low 1.02 | locus YCL069W, strain vba3, active compounds read low 1 | locus YCR088W, strain abp1, active compounds read low 1.01 | locus YDL005C, strain med2, active compounds read low 1.01 | locus YDL035C, strain GPR1, active compounds read low 1 | locus YDL040C, strain nat1, active compounds read low 0.995 | locus YDL074C, strain BRE1, active compounds read low 1.02 | locus YDL101C, strain DUN1, active compounds read low 0.987 | locus YDL134C, strain PPH21, active compounds read low 0.99 | locus YDL185W, strain tfp1, active compounds read low 0.98 | locus YDL192W, strain arf1, active compounds read low 0.971 | locus YDR001C, strain nth1, active compounds read low 1.01 | locus YDR069C, strain doa4, active compounds read low 1.03 | locus YDR101C, strain arx1, active compounds read low 0.971 | locus YDR137W, strain rgp1, active compounds read low 0.997 | locus YDR150W, strain NUM1, active compounds read low 0.994 | locus YDR159W, strain sac3, active compounds read low 1.03 | locus YDR162C, strain NBP2, active compounds read low 0.999 | locus YDR195W, strain ref2 0.998 | locus YDR297W, strain sur2, active compounds read low 1 | locus YDR318W, strain mcm21, active compounds read low 0.987 | locus YDR334W, strain swr1, active compounds read low 0.999 | locus YDR335W, strain msn5, active compounds read low 0.993 | locus YDR388W, active compounds read low 0.977 | locus YDR392W, strain spt3, active compounds read low 1.01 | locus YDR502C, strain sam2, active compounds read low 0.99 | locus YEL003W, strain gim4, active compounds read low 1.01 | locus YEL037C, strain rad23, active compounds read low 1.01 | locus YEL061C, strain CIN8 (second series), active compounds read low 1.02 | locus YEL061C, strain CIN8, active compounds read low 0.993 | locus YER015W, strain faa2, active compounds read low 1.01 | locus YER016W, strain bim1, active compounds read low 1.02 | locus YER110C, active compounds read low 0.975 | locus YER111C, strain swi4, active compounds read low 1 | locus YER155C, strain BEM2 (second series), active compounds read low 1.05 | locus YER155C, strain BEM2, active compounds read low 0.986 | locus YER167W, strain BCK2, active compounds read low 0.989 | locus YFR010W, strain ubp6, active compounds read low 1.02 | locus YGL078C, strain dbp3, active compounds read low 0.974 | locus YGL086W, strain mad1, active compounds read low 1 | locus YGL167C, strain pmr1, active compounds read low 0.999 | locus YGL173C, strain kem1, active compounds read low 1.01 | locus YGL227W, strain vid30, active compounds read low 1.01 | locus YGL240W, strain doc1, active compounds read low 0.999 | locus YGL248W, strain PDE1, active compounds read low 0.994 | locus YGL253W, strain hxk2, active compounds read low 1.02 | locus YGR078C, strain PAC10, active compounds read low 0.998 | locus YGR135W, strain pre9, active compounds read low 0.976 | locus YGR252W, strain gcn5, active compounds read low 1.05 | locus YHR013C, strain ard1, active compounds read low 1.01 | locus YHR027C, strain rpn1, active compounds read low 1.02 | locus YHR030C, strain SLT2, active compounds read low 0.992 and 0.987 | locus YHR079C, strain IRE1 (second series), active compounds read low 0.978 | locus YHR079C, strain IRE1, active compounds read low 0.982 | locus YHR094C, strain hxt1, active compounds read low 0.993 | locus YHR129C, strain ARP1, active compounds read low 0.997 | locus YHR142W, strain chs7, active compounds read low 1.01 | locus YHR200W, strain rpn10, active compounds read low 0.984 | locus YIL066C, strain RNR3, active compounds read low 0.993 | locus YIL073C, strain SPO22, active compounds read low 0.934 | locus YIL125W, strain kgd1, active compounds read low 0.986 | locus YIR030C, strain dcg1, active compounds read low 0.981 | locus YJL092W, strain hpr5, active compounds read low 1.02 | locus YJL095W, strain BCK1 (second series), active compounds read low 1.01 | locus YJL095W, strain BCK1, active compounds read low 1 and 0.978 | locus YJL115W, strain asf1, active compounds read low 1.04 | locus YJL129C, strain trk1, active compounds read low 1.01 | locus YJL134W, strain LCB3, active compounds read low 0.992 | locus YJL154C, strain vps35, active compounds read low 1.01 | locus YJL164C, strain tpk1, active compounds read low 1 | locus YJL166W, strain qcr8, active compounds read low 1 | locus YJL168C, strain set2, active compounds read low 0.986 | locus YJL187C, strain SWE1 (second series), active compounds read low 0.983 | locus YJL187C, strain SWE1, active compounds read low 1.01 | locus YJR043C, strain POL32, active compounds read low 0.997
